# Sm TGR inh = inhibitors of Schistosoma mansoni thioredoxin glutathione reductase | purified TGR, DTNB reduction, TNB absorbance 405 nm | AID 485364 | 3% of 360,000 active | Potency, µM (highest dose often 114 µM), most hits filed as inhibitors | Q962Y6; also: nearly all actives have a fitted effect of over 60% in size
#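 First, TGR (20 nM dispensed) and NADPH were mixed with compound. Second, a 15 min room-temperature incubation followed. Third, further NADPH and then DTNB were added to start the reaction. Finally, TNB absorbance was monitored kinetically.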
# Shiga inhibitor = blocks Shiga toxin action in Vero cells | Vero cells, Shiga toxin protein synthesis inhibition reporter | inhibition, % at 38.7 µM | 9.2% of 290,000 active | AID 2315; in the data active = inhibition mostly above about 28%, no sharp cut-off; inactive = mostly below about 43%
# CHX counter = counter-screen hit for Shiga toxin inhibitors, cycloheximide; AID 2314; cell reporter, cycloheximide protein synthesis inhibition counterscreen; max response, %; 12% of 300,000 active; in the data active = max response mostly above about 13%, no sharp cut-off; inactive = mostly below about 14%; also: read at 38.3 µM for the half of the compounds with a filed dose
# Pf growth 48h = P. falciparum growth inhibition at 48 hours (one generation) | P. falciparum luciferase growth in erythrocytes, 48 h | Potency, µM (series often up to 28.7 µM), most hits filed as inhibitors | 5.9% of 310,000 active | AID 504832
#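 Parasite viability was followed by luminescence of a genomically integrated firefly luciferase. Cultures held 0.1% parasitemia at 2% hematocrit (final), incubated under 5% CO2 at 37 C.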
# NS1 function inh = blocks influenza NS1 protein function; AID 2326; 0.4% of 270,000 active; Potency, µM (series often up to 46.1 µM); calls by dose curve; also: actives are rising curves; nearly all actives have a fitted effect of over 50% in size
#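 Growth recovery, yeast-based: influenza A NS1 expressed in S. cerevisiae causes slow growth, and suppressors are detected by OD600. The parent strain without NS1 is used as positive control.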
# Pf growth 96h = P. falciparum growth inhibition at 96 hours; Potency, µM (doses to about 28.7 µM), hits mostly inhibitors; P. falciparum luciferase reporter growth, 96 h; 6.9% of 320,000 active
#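 Cell-based qHTS: luciferase-tagged P. falciparum in erythrocytes (2% hematocrit, 0.05% parasitemia final) incubated with compounds for 96 hours, 37 C, 5% CO2; luciferase detection reagent then added and luminescence measured.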
# Hits are given with their value; n = inactive; u = inconclusive; x = no result given. Rows were chosen to be rich in hits. Some 21% of all compounds tested hit in one or more screens of this group. Unless noted, calls follow the shape of the dose curve; as a rule, active = well fitted curve in the direction sought with a large enough effect; inconclusive = small, poorly fitted or top-dose-only effect, or another doubt; inactive = no such curve, though single readings can be large; an effect the other way counts as inactive or inconclusive.
SMILES,Sm TGR inh,Shiga inhibitor,CHX counter,Pf growth 48h,NS1 function inh,Pf growth 96h
COc1ccc(OC)c(-c2c3cc(O)c(=O)cc-3oc3cc(O)c(O)cc23)c1,u,n,n,10.4µM,u,n
O=C(Nc1ccc(N2CCN(C(=O)c3cccs3)CC2)c(Cl)c1)c1cccnc1,n,n,n,u,x,n
COc1ccc(S(=O)(=O)NCc2csc(C)n2)cc1OC,n,n,n,n,n,n
CCOc1ccc(CCNC(=O)CCCc2nnc3n(CCCOC)c(=O)c4sccc4n23)cc1,n,x,x,x,x,x
COC(=O)Cn1cnc2c(oc3ccccc32)c1=O,n,41,36,n,n,n
S=C(Nc1ccccc1)c1ccccn1,n,80,47,n,n,u
CCOC(=O)c1ccc(-n2c(CN3CCN(CC)CC3)nc3ccc([N+](=O)[O-])cc3c2=O)cc1,n,n,n,u,x,u
Cc1cc(NS(=O)(=O)c2ccc(NC(=O)COc3ccccc3C(C)(C)C)cc2)no1,n,n,n,n,u,10µM
O=C(O)[C@@H]1[C@@H]2C[C@H]3c4[nH]c5ccccc5c4CCN3C[C@@H]2CC[C@@H]1O,x,x,x,u,x,5.7µM
COc1ccc(CN(Cc2cccnc2)S(=O)(=O)c2ccc(-n3cnnn3)c(OC)c2)cc1,n,n,n,12µM,n,n
O=c1c(Cc2ccc(F)cc2)c(O)ccn1C1CC1,n,n,n,5.2µM,n,n
Cc1ccc(-n2nc3c(=O)n(CC(=O)NCCC4=CCCCC4)nc(C)c3c2C)cc1,n,n,n,n,n,n
Cc1cc(N/N=C/c2cccc(Cl)c2)nc(-n2nc(C)cc2C)n1,n,n,n,1.2µM,n,u
COc1ccccc1/C=N/n1cnnc1,n,n,n,n,n,x
CCN(CC(=O)NCc1ccc(F)cc1)C(=O)/C=C/c1cc(OC)ccc1OC,n,n,n,n,n,n
CN1CCN(CCCN)CC1,x,x,x,x,n,x
COC(=O)CCC(=O)OC1(C)C(=O)C=C2C=C(C3CC3)N(CC(C)C)C=C2C1=O (centres undefined),n,n,n,2.9µM,n,1.9µM
COc1cccc(CNC(=O)CCS(=O)(=O)c2ccc3c(c2)CC(C)N3C(=O)C2CC2)c1 (centres undefined),n,n,n,n,n,n
CCCCN(CCCC)CC(O)Cn1cc(/C=C/C(=O)c2ccccc2)c2ccccc21 (centres undefined),n,x,x,x,x,x
COc1ccc(CN(C)CC(=O)Nc2cccc(S(N)(=O)=O)c2)c(OC)c1OC,x,n,n,n,n,n
Cc1cc(C)n(C(=O)CCC(=O)Nc2ccc(C)c(C)c2)n1,n,n,n,x,n,11.7µM
OC(COc1ccc2cc(Br)ccc2c1)CN1CCCC1 (centres undefined),n,77.0,46.0,u,n,n
O=C1C2CC=C(Cl)CC2C(=O)N1CC1OCCc2ccccc21 (centres undefined),79.4µM,n,n,n,n,x
COc1cccc(COC(=O)c2ccc(-c3nnn(Cc4ccccc4)n3)cc2)c1,n,x,x,x,x,x
C=CCOc1cccc(C(=O)N2CCCC(CNS(=O)(=O)c3cccs3)C2)c1 (centres undefined),n,n,n,n,n,u
SMILES,Sm TGR inh,Shiga inhibitor,CHX counter,Pf growth 48h,NS1 function inh,Pf growth 96h
CC(C)(C)Cc1nnc(NC(=O)c2ccco2)s1,n,42,32,n,n,u
O=C(O)CC1(CC(=O)Nc2cc(F)ccc2Cl)CCCCC1,n,n,n,n,n,n
COC(=O)[C@@]1(Cc2ccc(OC)cc2)[C@H]2c3cc(C(=O)N4CCCC4)n(Cc4ccc(C)o4)c3C[C@H]2CN1C(=O)c1ccccc1,n,n,n,u,u,2.1µM
CC(C)N=c1scc(-c2ccco2)n1/N=C/c1ccc(O)c(O)c1,n,n,43,u,n,u
COc1cccc(NC(=O)CC(=O)c2ccccc2)c1,n,100.4,58.6,n,n,n
CCc1sc(NC(=O)CCC(=O)O)nc1-c1cc2ccccc2oc1=O,n,n,n,n,x,n
O=C(CSc1nc2ccc(Cl)cc2[nH]1)N1CCN(C(=O)c2ccco2)CC1,50µM,n,n,n,n,u
CCN1C(C(=O)c2ccccc2)=C(OC(=O)COc2ccccc2)c2ccccc2S1(=O)=O,15.8µM,x,x,x,x,x
COc1cccc(C(=O)Nc2nnc(C(C)C)s2)c1,n,47,27,n,n,n
COc1ccccc1-n1cnc2c(c1=O)c1nc3ccccc3nc1n2-c1ccc(C)cc1,n,n,n,n,u,u
C[C@H](NC(=O)c1nc[nH]c1C(=O)N[C@@H](C)C(=O)OC(C)(C)C)C(=O)OCc1ccccc1,n,n,n,n,n,n
Cc1nn(CC2CCCCC2)c(N)c1-c1ccccc1,n,65,44,x,n,u
O=C(Nc1ccccc1N1CCOCC1)c1cccnc1,n,n,n,n,x,n
Cc1ccc(OCCOc2cccc(C=C3C(=O)NC(=O)NC3=O)c2)cc1,u,93,62,n,n,n
Cc1cc(C)c(S(=O)(=O)N2CCCOC2CNC(=O)C(=O)NCCc2c[nH]c3ccccc23)c(C)c1 (centres undefined),n,n,n,u,n,u
O=C(COC(=O)C1=COCCO1)Nc1ncc(Cl)cc1Cl,n,x,x,n,x,n
C/C(=N\Nc1ccc(Cl)cc1)c1ccncc1,n,n,21.1,u,n,u
Cc1ccc2nccc(C(=O)N3CCCC(N4CCN(c5ccc(F)cc5)CC4)C3)c2c1 (centres undefined),n,n,n,u,n,n
O=C(c1ccc2c(c1)OCCO2)N1CCN(Cc2c(F)cccc2Cl)CC1,n,x,x,u,x,n
CC1CCN(C(=S)NC(=O)c2ccco2)CC1,n,n,33.1,n,n,n
O=C(O)CCC(=O)N1CCc2cc(S(=O)(=O)N3CCN(c4ccc(F)cc4)CC3)ccc21,n,n,n,x,n,15µM
Cc1cccc(NC(=O)c2ccc(S(=O)(=O)N3CCOCC3)cc2)n1,n,n,n,n,x,n
CCN(CC(=O)Nc1ccc2c(c1)OCCO2)C(=O)c1cccc(OCC(C)C)c1,u,n,16,n,n,u
Cc1ccc(C)n1NC(=O)c1ccccc1,n,n,n,n,n,u
CCOCCCNC(=O)C1CCCN(S(=O)(=O)c2cccc3nsnc23)C1 (centres undefined),n,n,n,n,u,8.28µM
Cc1cccc(OCc2n[nH]c(=S)o2)c1C,x,n,n,n,n,n
COC(=O)NN=C1CCC(c2ccccc2)CC1 (centres undefined),n,30,n,n,n,u
COc1ccc(-c2cc3nccc(-c4cc(Cl)c(C)cc4O)n3n2)cc1,n,x,x,x,x,x
